# Screening results from PubChem.
# Rango complex inh: qHTS Assay for Inhibitors of Rango (Ran-regulated importin-beta cargo) - Importin beta complex formation; Importin subunit beta-1 (Homo sapiens), Q14974; Rango CFP/YFP FRET sensor + importin beta, 45 min; Potency, µM (titrated, usually from 92.2 µM), without a hit: top-dose inhibition of complex formation; 340,000 tested, 0.031% active; AID 540263, 2011; calls by dose curve;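 further: 0% = DMSO wells and 100% = buffer wells lacking importin beta; nearly all actives have a fitted effect of over 15% in size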
# Target sequence (Q14974 whole entry, looked up): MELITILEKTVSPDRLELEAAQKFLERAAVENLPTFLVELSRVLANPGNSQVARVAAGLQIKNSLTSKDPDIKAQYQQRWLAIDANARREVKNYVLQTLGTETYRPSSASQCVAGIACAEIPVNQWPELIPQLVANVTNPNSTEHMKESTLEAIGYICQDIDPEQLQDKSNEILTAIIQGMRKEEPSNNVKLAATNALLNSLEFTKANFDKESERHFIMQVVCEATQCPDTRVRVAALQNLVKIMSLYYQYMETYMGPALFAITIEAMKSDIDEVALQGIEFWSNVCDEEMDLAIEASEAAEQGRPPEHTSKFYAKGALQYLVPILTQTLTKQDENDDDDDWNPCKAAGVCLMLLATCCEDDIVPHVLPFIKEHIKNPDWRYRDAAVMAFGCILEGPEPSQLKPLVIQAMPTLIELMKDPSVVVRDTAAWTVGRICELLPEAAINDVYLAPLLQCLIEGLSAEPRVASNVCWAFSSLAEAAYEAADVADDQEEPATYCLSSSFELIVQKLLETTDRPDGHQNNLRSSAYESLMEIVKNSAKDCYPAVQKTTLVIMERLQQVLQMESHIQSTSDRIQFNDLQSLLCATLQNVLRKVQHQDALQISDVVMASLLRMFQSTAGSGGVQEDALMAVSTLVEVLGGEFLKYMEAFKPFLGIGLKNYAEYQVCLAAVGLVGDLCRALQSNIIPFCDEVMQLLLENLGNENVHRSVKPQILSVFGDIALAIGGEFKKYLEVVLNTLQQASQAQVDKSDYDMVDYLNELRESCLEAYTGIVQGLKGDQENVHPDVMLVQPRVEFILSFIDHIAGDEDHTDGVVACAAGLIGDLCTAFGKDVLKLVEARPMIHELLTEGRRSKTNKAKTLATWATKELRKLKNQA
#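 Inhibition scored from the CFP 486 nm/YFP 530 nm FRET ratio 45 min after adding 0.125 microM importin beta to 50 nM Rango biosensor preincubated 5 min with compound (room temperature, PBS with DTT, Tween-20, BSA). No-importin wells as positive control.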
# Nrf2 activator: qHTS of Nrf2 Activators; Potency, µM (titrated, usually from 46.1 µM), inactives show at the highest dose activation, actives largely listed as activators; AID 624171, 2012; 410,000 tested, 0.31% active; AREc32 ARE-luciferase reporter (MCF7-derived line), luminescence, 24 h; further: % of control where 0% means no effect; nearly all actives have a fitted effect of over 65% in size
#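 Quantitative high-throughput format: AREc32 reporter cells, 1000 per well, received compound by pin transfer and were incubated 24 hr at 37 deg C, 5% CO2, before Steady-Glo luminescence detection.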
# Nrf2 inh: Nrf2 qHTS screen for inhibitors; AID 504444, 2011; Potency, µM (doses to about 46 µM), without a hit: top-dose activity change, negative = inhibition, hits mostly inhibitors; A549 ARE-Fluc reporter, luciferase luminescence, 18-24 h; 360,000 tested, 2.1% active; further: on the % scale 0 is the no-effect control and ±100 the full control effect; nearly all actives have a fitted effect of over 60% in size
#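 A549 ARE_Fluc cells, 5000/well, 5% FBS OPTI-MEM; compounds in dose-response, 18-24 h at 37 °C/5% CO2; CellTiter-Fluor viability read (Ex 405/Em 525), then BugLite luciferase luminescence = Nrf2 activity.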
# Rango dissoc inh: qHTS Assay for Inhibitors of RanGTP induced Rango (Ran-regulated importin-beta cargo) - Importin beta complex dissociation. Biochemical FRET Rango-importin beta, RanGTP-induced dissociation. Potency, µM (doses to about 46.1 µM), inactives show at the top dose activity change, negative = inhibition. 340,000 tested, 0.071% active. AID 540253, 2011; calls by dose curve; further: % of control where 0% means no effect; nearly all actives have a fitted effect of over 45% in size
#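 Two FRET readings bracket the reaction: one 5 min after compound meets Rango–importin beta, another 45 min after RanGTP-RCC1 (0.6 uM Ran, 0.2 uM RCC1, 2 mM GTP) is added. Only the second defines inhibition.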
# A549 tox: Nrf2 qHTS screen for inhibitors: counterscreen for cytotoxicity | AID 504648, 2011 | Potency, µM (top dose mostly 46 µM), for inactives: at the highest dose activity change, negative = cytotoxicity, usual class: inhibitors | 390,000 tested, 0.16% active | A549 ARE-Fluc cells, CellTiter-Fluor viability, 18-24 h; further: on the % scale 0 is the no-effect control and ±100 the full control effect
#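 A549 ARE_Fluc cells in 5% FBS OPTI-MEM were exposed to compounds in concentration-response for 18-24 h at 37 deg C. Viability was read by CellTiter-Fluor fluorescence (Ex 405/Em 525) after 30 min, before the luciferase read.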
# * hit, by the source's call; ? = inconclusive; . = no result shown; [ ] = dose if it differs, or a comment. The list is not random: actives were taken first. Their share in the collection is about 2.3%. Unless noted, the call rests on the fitted dose curve; in most records, active means well fitted curve in the direction sought with a large enough effect; inconclusive means small, poorly fitted or top-dose-only effect, or another doubt; inactive means no such curve, though single readings can be large; an effect the other way counts as inactive or inconclusive. Potency means the concentration at half of the fitted maximal effect.
SMILES,Rango complex inh,Nrf2 activator,Nrf2 inh,Rango dissoc inh,A549 tox
CCOC(=O)c1c(-c2ccc(OC)cc2)csc1NC(=O)CSc1ncnc2sccc12,?,0.4%,14.6µM*,-11.6%,20.3%
O=C(NCC1CCCO1)C(c1ccncc1)N(Cc1cccs1)C(=O)Cn1nnc(-c2ccc(F)cc2)n1 (centres undefined),-0.2%,-0.4%,?,-1.0%,-6.1%
CCCn1c(NC(=O)c2ccc([N+](=O)[O-])o2)nc2ccccc21,?,12.6µM*,0.9%,?,-10.9%
Cc1ccccc1Nc1nc(Nc2ccccc2C)nc(SC2=NCCS2)n1,0.4%,-0.2%,25.9µM*,0.1%,-22.4%
Cn1c(=O)c2sccc2n(Cc2cccc(Br)c2)c1=O,1.8%,-0.2%,10.3µM*,5.8%,-0.6%
CCOC(=O)c1ccc(Nc2c(CC)c(C)nc3ncnn23)cc1,4.6%,-0.7%,25.9µM*,-2.2%,-18.0%
O=C(Oc1cc2oc(=O)c3c(c2cc1Cl)CCCC3)c1cccs1,?,10.2%,13.0%,8.2µM*[inhibitor],-4.0%
Cc1ccc(Cl)cc1N1CCN(C(=O)CCCCCn2c(=O)[nH]c3ccccc3c2=O)CC1,.,0.5%,.,.,?
CN1CCN(C(=O)c2ccc(CSc3ccc(Cl)cc3)cc2)CC1,-4.3%,3.5%,?,1.4%,-1.9%
CCn1c(C(=O)N2CCC(C(=O)N3CCN(c4cc(C)ccc4C)CC3)CC2)cc2sccc21,.,-0.1%,?,.,-8.9%
Fc1cccc(Cl)c1/C=C/c1cnc2ccccc2n1,-1.4%,3.55µM*,?,-5.7%,2.2%
N=C(c1cccc([N+](=O)[O-])c1)N1CCCCCC1,0.2%,-0.1%,5.7%,8.1%,1.1%
Cc1cccc(N2CCN(C(=O)C3CCCN(S(=O)(=O)c4c(C)noc4C)C3)CC2)c1C (centres undefined),-0.8%,0.6%,?,12.6%,-17.9%
COc1cccc(CNC(=S)Nc2cc(C)ccc2C)c1,0.3%,-0.5%,?,7.5%,3.9%
N#CC1=C(N)N2C(=C(C#N)C1c1cccc(Br)c1)Nc1ccccc12 (centres undefined),?,3.8%,-26.7%,?,4.6%
Cc1ccc(C(c2cccc(Br)c2)c2c(C)[nH]c3ccccc23)s1 (centres undefined),.,10.0%,-11.1%,.,0.9%
Cn1nnnc1Sc1ncnc2scc(-c3ccc(S(C)(=O)=O)cc3)c12,.,.,?,.,1.5%
COc1ccc2nc(SCC(=O)O)nc(C)c2c1,-0.6%,0.3%,22.9%,1.2%,-1.3%
Cc1c(S(=O)(=O)Nc2ccc(Oc3ccccc3)cc2)c(=O)n(C)c(=O)n1C,-0.9%,-0.2%,-21.0%,6.9%,-3.8%
O=C(CCNc1ccc(Cc2ccncc2)cc1)c1cccc([N+](=O)[O-])c1,2.4%,?,14.6µM*,-1.0%,-8.1%
O=C(COc1ccc(NC(=O)c2cccs2)cc1)c1ccc(F)cc1,3.8%,3.0%,16.4µM*,8.8%,-18.5%
O=C(c1ccc(Cl)cc1)n1c(NCc2ccccc2)n[nH]c1=S,-2.7%,-0.6%,-1.5%,8.7%,-1.9%
O=C(c1ccccc1)c1c2c(cc3sc4ccccc4[n+]13)-c1cccc3cccc-2c13,?,3.2%,20.6µM*,?,16.4µM*
O=C(Nc1nc2c(Cl)cccc2s1)c1ccc([N+](=O)[O-])o1,0.6%,5.01µM*,5.7%,-13.2%,-10.2%
Cc1ccc(NS(=O)(=O)c2cccc(F)c2)cc1C,.,.,4.1%,.,7.3%
SMILES,Rango complex inh,Nrf2 activator,Nrf2 inh,Rango dissoc inh,A549 tox
Cc1ccc[n+](C(C)C(=O)c2ccc(-c3ccccc3)cc2)c1 (centres undefined),-1.7%,0.3%,-20.1%,-2.6%,-0.1%
CCOC(=O)N1CCN(C(=O)c2ccc(Oc3ccc([N+](=O)[O-])cc3)cc2)CC1,-5.1%,4.2%,25.9µM*,22.7%,-8.6%
COc1cc(NS(=O)(=O)c2ccc(OC)c(C)c2C)c(OC)cc1Cl,-0.3%,-0.4%,20.6µM*,-5.1%,-12.5%
COc1cc(CC(=O)Nc2nc(C)cs2)cc(OC)c1OC,-0.5%,0.0%,?,0.3%,-1.9%
CCOC(=O)c1c(C)[nH]c(C(=O)CN2C(=O)NC(C)(c3ccc4ccccc4c3)C2=O)c1C (centres undefined),-0.5%,2.3%,25.9µM*,4.8%,-18.6%
O=C(Nc1nc2c(F)cccc2s1)c1ccc(S(=O)(=O)N2CCOCC2)cc1,.,3.3%,.,.,-3.6%
CC1(C)Cc2c(C#N)c(SCC(=O)c3ccccc3)nc(N3CCOCC3)c2CS1,?,-0.4%,16.4µM*,-3.6%,-18.1%
CCc1ccc(-c2csc(NC(=O)c3cccnc3)n2)cc1,-0.5%,3.7%,14.6µM*,3.5%,-9.4%
CCOC(=O)c1cc(C)n(CC2CCC(C(=O)Nc3cccc(C(C)=O)c3)CC2)c1C (centres undefined),.,0.9%,8.8%,.,4.5%
COc1cc(OC)c(NC(=O)Cn2c(=O)cc(C)c3c(C)nn(-c4ccc(C)cc4)c32)cc1Cl,.,4.4%,?,.,?
CC12C=CC(=O)C=C1CCC1C2C(=O)CC2(C)C1CCC2(O)C(=O)CO (centres undefined),-0.1%,3.1%,0.291µM*,-4.4%,0.5%
COc1ccc2nc(-c3cccc(F)c3)sc2c1,.,.,?,.,9.1%
CCCc1cc(=O)oc2cc(OC(=O)CN3C(=O)NC4(CCCC4)C3=O)ccc12,?,-0.8%,18.5%,11.6µM*,0.0%
CCOc1ccc(C2c3c(ncn(-c4ccccc4)c3=N)Oc3ccc4ccccc4c32)cc1OCC (centres undefined),.,.,16.4µM*,.,20.6µM*
O=C1Nc2ccccc2Nc2ccc([N+](=O)[O-])cc21,-0.8%,3.2%,10.3µM*,-3.3%,-14.4%
COc1cccc(C(=O)/C=C/c2ccc(OCC#N)c(OC)c2)c1,-1.6%,?,?,-6.7%,-20.9%
Cc1onc(-c2ccccc2)c1-c1ccnc(N)n1,?,-0.3%,3.0%,?,-3.9%
COc1ccc(OCCOC(=O)CN2C(=O)NC3(CCCC3)C2=O)cc1,-2.3%,-0.9%,0.9%,-9.3%,3.0%
CC(=O)Nc1ccc(SCC(=O)c2cc(C)n(-c3ccccc3)c2C)cc1,-3.0%,2.9%,?,24.7%,0.2%
Cc1nnc2c(Nc3cccc(O)c3)nc3ccccc3n12,.,3.16µM*,3.2%,.,2.3%
